Among the data in PubChem BioAssay AID1259418 (Broad Institute, 2018) are max activity values, retold here.

About 840 (25%) of roughly 3,400 compounds were called active. Another 11% or so got no clear call; they are omitted. The list is a sample of the results. Entries with a potency or affinity are not part of this list. A number with no mark means an inactive call.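 Rule for the calls: active = fitted half-maximal concentration of signal decrease at or below twice the sample's top tested concentration; inconclusive = flat curve between -70 and -30 percent, or poor fit; inactive = flat within 30 percent, signal rise, or potency above limit.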

This assay in a line: inhibitors of Toxoplasma growth in IFN-γ-primed HeLa – cell-based, ME49Luc, luciferase, 72 h, dose response (AID 1259418). As to conditions: T. gondii ME49Luc in IFN-y HeLa, hits give low values, -100% = high-dose IFN-γ control wells; at 19.5 µM unless noted.
As for `O=C(c1cccs1)N1CCC2(CC1)Nc1cc(F)ccc1-n1cccc12`, the max activity is 9.34% [at 0.68 µM]. `O=C(CCC1Nc2c3ccccc3nc(=S)n2C1=O)NCCN1CCC(Cc2ccccc2)CC1` (centres undefined): the max activity was 54.5% [at 10 µM]. On to `CCc1ccc2c(c1)cc(S(=O)(=O)c1ccccc1)c(=O)n2CC(=O)NCCCOC`, for which the max activity is 8.62% [at 10 µM].

Consider `COCCN1CCc2nc(SCc3nc(-c4ccccc4OC)oc3C)[nH]c(=O)c2C1`, for which the max activity was 14.3% [at 5 µM]. In the case of `COc1cc(-c2noc(-c3nnn(Cc4nc(-c5ccccc5)oc4C)c3C)n2)ccc1OC(C)C`, the max activity is 9.04% [at 0.16 µM].

As to `CSc1cccc(NC(=O)N2CCc3nc(-c4ccc(C)cc4)sc3C2)c1`, the max activity is 42.8% [at 10 µM]. As for `O=C(Nc1ccc(-c2nc(-c3ccccc3)co2)cc1)c1ccccc1Cl`, the max activity was 40%. Then `Cn1nccc1C(=O)N1CCC2(CC1)Nc1cc(F)ccc1-n1cccc12`, with -9.01%; and `c1csc(-c2cc(NC3CCNCC3)nc3[nH]ccc23)n1`, with 35.6% [at 5 µM].

Turning to `Clc1ccc(CSc2nc(Nc3ccc4c(c3)OCO4)c3ccccc3n2)cc1`, the max activity was 5.7% [at 2.6 µM]. For `Fc1cccc(CSc2nc(Nc3ccc4c(c3)OCO4)c3ccccc3n2)c1` the value was 11.5%; for `Fc1ccc(Nc2nc(SCc3ccccc3F)nc3ccccc23)cc1`, 12.5%; for `COc1cc(Nc2nc(SCc3ccccc3Cl)nc3ccccc23)cc(OC)c1OC`, 11% [at 0.68 µM]. For `CCc1ccc(-c2noc(-c3nnn(Cc4nc(-c5ccccc5)oc4C)c3C)n2)cc1` the value was 20.7%.

Take `Cc1ccc(NC(=O)Nc2ccc(-c3nc(-c4ccc(C)cc4C)co3)cc2)cc1`: the max activity is 46.2%. On to `CC(C)Cc1ccc(S(=O)(=O)N2CCC3(CC2)NCCN=C3NCc2cc(F)cc(F)c2)cc1`, for which the max activity was 20.3%. Consider `Cc1ccccc1CNC1=NCCNC12CCN(S(=O)(=O)c1ccc(CC(C)C)cc1)CC2`, for which the max activity was 13.3% [at 2.6 µM]. Consider `Cc1ccc(CNC2=NCCNC23CCN(S(=O)(=O)c2ccc(CC(C)C)cc2)CC3)cc1`, for which the max activity is 13.1% [at 10 µM]. In the case of `COc1ccc(NC(=O)N2CCc3nc(-c4ccccc4)sc3C2)cc1OC`, the max activity was -8.38% [at 0.35 µM]. For `Cc1nc(OCC(=O)Nc2ccc(Br)cc2)c2ccccc2n1`, the max activity was 28% [at 1.35 µM]. On to `Cc1ccc(C)c(NC(=O)COc2nc(C)nc3ccccc23)c1`, for which the max activity was 15.8% [at 10 µM].

On to `N#CCSC1=Nc2ccccc2C2=NC(CCC(=O)NCc3ccccc3)C(=O)N12` (centres undefined), for which the max activity is 72.9%. Consider `CCOc1ccc(-c2nc(CN3CCN(C(=O)Nc4cc(C)ccc4C)CC3)c(C)o2)cc1`, for which the max activity was -22.4%. For `Cc1nc(OCC(=O)Nc2ccccc2Cl)c2ccccc2n1`, the max activity was 28.8% [at 0.35 µM]. Regarding `CCc1nc(OCC(=O)Nc2cc(OC)cc(OC)c2)c2ccccc2n1`, the max activity was 14.7% [at 0.68 µM]. Turning to `COc1ccc(-c2nc(Cn3nnc(-c4nc(-c5cccnc5)no4)c3C)c(C)o2)cc1`, the max activity was 6.33% [at 5 µM]. For `Cc1nc(OCC(=O)Nc2cccc(C)c2C)c2ccccc2n1`, the max activity is 9.02% [at 0.16 µM]. Regarding `Cc1nc(CCNC(=O)[C@H]2CCCN2S(=O)(=O)c2ccc(C)c(C)c2)cs1`, the max activity is 15.2% [at 10 µM]. Turning to `Cc1c(S(=O)(=O)N2CCC[C@@H]2C(=O)NCCc2csc(-c3ccccc3)n2)cnn1C(F)F`, the max activity is 5.67% [at 2.6 µM].

In the case of `Cc1nc(CCNC(=O)[C@H]2CCCN2S(=O)(=O)c2ccc(Cl)cc2)cs1`, the max activity is 23.5% [at 0.16 µM]. Turning to `Cc1ccc(S(=O)(=O)N2CCC[C@@H]2C(=O)NCCc2csc(C)n2)cc1`, the max activity was 7.86% [at 10 µM].

In the case of `Cc1nc(CCNC(=O)[C@H]2CCCN2S(=O)(=O)c2ccc(F)cc2)cs1`, the max activity was 18.1% [at 1.35 µM]. With `Cc1nc(CCNC(=O)[C@H]2CCCN2S(=O)(=O)c2ccccc2C)cs1`, the max activity is 12.4% [at 10 µM]. Consider `O=C(NCCc1csc(-c2ccccc2)n1)[C@H]1CCCN1S(=O)(=O)c1cccc(F)c1`, for which the max activity was -25.4% [at 1.35 µM]. `CCc1ccc(S(=O)(=O)N2CCc3nc(-c4cccc(OC)c4)sc3C2)cc1`: the max activity was -5.58% [at 5 µM].

Take `Cc1cccc(-n2ncc3c(NC4CCCCCCCCCCC4)ncnc32)c1`: the max activity is 22.5% [at 10 µM]. `CCOC(=O)c1cccc(NC(=O)Nc2ccc(-c3nc(-c4ccccc4)co3)cc2)c1`: the max activity is 14.5% [at 0.16 µM].

Consider `COc1ccccc1-c1nc(Cn2nnc(-c3nc(-c4ccc(F)cc4)no3)c2C)c(C)o1`, for which the max activity is 9.82% [at 0.16 µM]. For `CS(=O)(=O)N1CCO[C@@H]2CN(C(=O)Cc3ccccn3)CC[C@H]2C1` the value was -7.92% [at 0.3 µM]. For `COc1ccc(-c2nc(Cn3nnc(-c4nc(-c5ccc(OC(C)C)cc5)no4)c3C)c(C)o2)cc1` the value was 11.3% [at 0.35 µM]. For `COc1cccc(NC(=O)Nc2ccc(-c3nc(-c4cccc(Br)c4)co3)cc2)c1` the value was 13.3%; for `Cc1ccc(C(=O)Nc2c(C(=O)N3CCCC3)[nH]c3ccc(C)cc23)cc1`, 49.7% [at 10 µM].

In the case of `CCC(C)NC(=O)Cn1c(=O)c(S(=O)(=O)c2ccccc2)cc2cc(C)ccc21` (centres undefined), the max activity is -4.98% [at 10 µM]. `CC(C)(C)c1ccc(S(=O)(=O)N2CCC[C@@H]2C(=O)NCCc2csc(-c3ccccc3)n2)cc1`: the max activity is -14.7% [at 0.16 µM]. Consider `O=C(NCCc1csc(-c2ccccc2)n1)[C@H]1CCCN1S(=O)(=O)c1cccc(Cl)c1`, for which the max activity was -25.7%. For `Cc1cc(C)c(S(=O)(=O)N2CCC[C@@H]2C(=O)NCCc2csc(-c3ccccc3)n2)cc1C` the value was -22.5%; for `Cc1cc(C)cc(C(=O)N2CCC[C@@H]2C(=O)NCCc2csc(-c3ccccc3)n2)c1`, -12.7%. With `CCc1ccc(S(=O)(=O)N2CCC[C@@H]2C(=O)NCCc2csc(C)n2)cc1`, the max activity is -9.49% [at 0.35 µM]. For `Cc1nc(CCNC(=O)[C@H]2CCCN2S(=O)(=O)c2ccc(Cl)s2)cs1` the value was 12.6% [at 0.16 µM].
